Reference: PubChem BioAssay (Tox21)
Several values for one entry are separate records, joined by “and”; a condition that tells them apart may be missing. Identical values can stand only once. Records with an inconclusive call do not appear. Entries that show only a call come without a potency. More than one record can exist for a structure, and the calls need not agree. Activity calls are given as the source filed them. Unless noted, calls come from the whole dose curve; as a rule, active = well fitted curve in the direction sought with a large enough effect in the repeat runs; inconclusive = weak or mixed curves; inactive = no such curve, though single readings can be large; an effect the other way counts as inactive or inconclusive.

Assays:
[1] = qHTS assay to identify small molecule agonists of the TGF-beta/Smad signaling pathway - cell viability counter screen (AID 1346829); note: top concentration of the series differs between compounds; nearly all actives have a fitted effect of over 45% in size
Method in brief: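 In parallel with the Smad reporter read, viability of HEK 293T cells stably carrying SBE-bla is quantified by ATP luminescence following 5 hr compound treatment.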

[2] = qHTS assay to identify small molecule agonists of the TGF-beta/Smad signaling pathway (AID 1346859; active = well fitted activation curve with a large enough effect in the signal ratio in the repeat runs, not every such curve was filed as active; the % refers to the signal ratio; note: series mostly up to about 77 µM)
Method in brief: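 Each well held 4,000 SBE-bla HEK 293T cells incubated overnight before compound addition; 5 hr later the cleavable FRET substrate went on for 2 hr at room temperature, and fluorescence was read at two emissions.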

[3] = molecular target: Thyrotropin-releasing hormone receptor (Homo sapiens) (UniProt P34981); assay: qHTS assay to identify small molecule antagonists of the thyrotropin-releasing hormone receptor (TRHR) signaling pathway (AID 1346877; active = well fitted inhibition curve with a large enough effect in the repeat runs, not every such curve was filed as active; note: series mostly up to about 51 µM)
Method in brief: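 TRHR-expressing HEK293 cells loaded with calcium dye for 2 h at 37 C; compounds pre-incubated 5 min at room temperature before TRH challenge at 1 nM final. Intracellular calcium fluorescence read kinetically for 3 min; 15 concentrations in triplicate.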

[4] = Human pregnane X receptor (PXR) small molecule agonists, qHTS cell viability counter screen (AID 1346977); note: nearly all actives have a fitted effect of over 50% in size; note: potency is the fitted concentration of half-maximal effect
Method in brief: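 Tox21 qHTS format; PXR-Luc HepG2, 2,000/well, charcoal-stripped FBS 5%. Cpd exposure 24hr. Read: CellTiter-Fluor fluorescence, multiplexed with luciferase.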

[5] = Caspase-3/7 induction in HepG2 cells by small molecules, qHTS assay (AID 1346978); note: nearly all actives have a fitted effect of over 15% in size; note: potency is the fitted concentration of half-maximal effect
Method in brief: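 Wild-type HepG2 cells (2,000/well) were settled 5 h at 37 C, 5% CO2, then exposed to compounds in DMSO for 17 h. Caspase-3/7 activity was read by luminescence 30 min after adding Caspase-Glo 3/7 reagent at room temperature.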

[6] = Caspase-3/7 induction in CHO-K1 cells by small molecules, qHTS cell viability counter screen (AID 1346979); note: nearly all actives have a fitted effect of over 35% in size; note: potency is the fitted concentration of half-maximal effect
Method in brief: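 CellTiter-Fluor viability check, qHTS format: wild-type CHO-K1, 16hr compound treatment, 1hr reagent incubation, fluorescence read.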

[7] = Caspase-3/7 induction in CHO-K1 cells by small molecules, qHTS assay (AID 1346980); note: nearly all actives have a fitted effect of over 15% in size
Method in brief: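 Wild-type cells were seeded at 1,500 per well and settled 5 hr at 37 C, 5% CO2, then exposed to DMSO-dissolved compounds for 17 hr. Caspase-Glo 3/7 reagent was added, and luminescence was read after 30min at room temperature.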

[8] = Caspase-3/7 induction in HepG2 cells by small molecules, qHTS cell viability counter screen (AID 1346981); note: nearly all actives have a fitted effect of over 30% in size; note: potency is the fitted concentration of half-maximal effect
Method in brief: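 Wild-type HepG2 cells, 2,000/well, settled 5 hr at 37 C, 5% CO2 before compound addition. Viability read by CellTiter-Fluor fluorescence, reagent added after 16 hr compound exposure, then 1 hr at 37C, in the same wells as the caspase read.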

[9] = molecular target: Nuclear receptor subfamily 1 group I member 2 (Homo sapiens) (UniProt O75469); assay: Human pregnane X receptor (PXR) small molecule agonists, qHTS assay (AID 1346982); note: nearly all actives have a fitted effect of over 35% in size; note: potency is the fitted concentration of half-maximal effect
Method in brief: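 PXR-Luc HepG2 reporter cells (CYP3A4-driven luciferase) in 5% charcoal-stripped FBS medium, plated 5 h before compound addition, then treated 24 h at 37C. Luciferase read by ONE-Glo luminescence after 30 min at room temperature.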

[10] = molecular target: Cytochrome P450 2D6 (Homo sapiens) (UniProt P10635); assay: Cytochrome P450 Family 2 Subfamily D Member 6 (CYP2D6) small molecule antagonists: luciferase reporter qHTS assay (AID 1671196); note: nearly all actives have a fitted effect of over 50% in size; note: potency is the fitted concentration of half-maximal effect
Method in brief: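 Cell-free P450-Glo system: CYP2D6 with proluciferin substrate was pre-incubated with compound for 10 min, then reacted with NADPH regeneration for 1 h at room temperature. Luciferin product was detected after 20 min, and data were reported as relative luminescence units.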

[11] = molecular target: Cytochrome P450 2C19 (Homo sapiens) (UniProt P33261); assay: Cytochrome P450 Family 2 Subfamily C Member 19 (CYP2C19) small molecule antagonists: luciferase reporter qHTS assay (AID 1671197); note: nearly all actives have a fitted effect of over 65% in size; note: potency is the fitted concentration of half-maximal effect
Method in brief: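 Compounds were tested on CYP2C19 activity via proluciferin conversion to luciferin. The 37C, 1 h reaction followed NADPH addition; detection reagent stopped it.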

[12] = molecular target: Voltage-gated inwardly rectifying potassium channel KCNH2 (Homo sapiens) (UniProt Q12809); assay: Human Ether-a-go-go-Related Gene (hERG) channel small molecule antagonists: fluorescence cell-based qHTS assay (AID 1671200);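 note: hERG-expressing U2OS cells given a thallium stimulus after FluxOR II dye loading; series mostly up to about 77 µM; nearly all actives have a fitted effect of over 50% in size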
Method in brief: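 Kinetic two-minute fluorescence traces, sampled at 1 s, were collected following thallium stimulus of U2OS cells (1000 per well) that had been cultured overnight at 37 C and loaded with FluxOR II.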

[13] = molecular target: Cytochrome P450 3A4 (Homo sapiens) (UniProt P08684); assay: Cytochrome P450 Family 3 Subfamily A Member 4 (CYP3A4) small molecule antagonists: luciferase reporter qHTS assay (AID 1671201); note: nearly all actives have a fitted effect of over 50% in size; note: potency is the fitted concentration of half-maximal effect
Method in brief: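 Proluciferin-to-luciferin conversion by CYP3A4, NADPH-regenerated, 1 h RT; luminescence read as RLU. Ketoconazole as control.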

[14] = molecular target: Thyrotropin-releasing hormone receptor (Homo sapiens) (UniProt P34981); assay: qHTS assay to identify small molecule agonists of the thyrotropin-releasing hormone receptor (TRHR) signaling pathway (AID 1346891; calls by dose curve; note: series mostly up to about 58 µM)
Method in brief: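 Screening of agonists relied on calcium signalling in HEK293 cells expressing human TRHR: dye loading 2 h at 37 °C preceded compound addition and a 3-min fluorescence time course.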

[15] = molecular target: Cytochrome P450 2C9 (Homo sapiens) (UniProt P11712); assay: Cytochrome P450 Family 2 Subfamily C Member 9 (CYP2C9) small molecule antagonists: luciferase reporter qHTS assay (AID 1671198); note: nearly all actives have a fitted effect of over 50% in size; note: potency is the fitted concentration of half-maximal effect
Method in brief: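 CYP2C9 activity was measured with a P450-Glo proluciferin substrate. Enzyme–substrate mix was held with compound for 10 min at room temperature, then NADPH regeneration solution was added for 1 h at 37C. Luciferin product was read as luminescence.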

[16] = molecular target: Cytochrome P450 1A2 (Homo sapiens) (UniProt P05177); assay: Cytochrome P450 Family 1 Subfamily A Member 2 (CYP1A2) small molecule antagonists: luciferase reporter qHTS assay (AID 1671199); note: nearly all actives have a fitted effect of over 50% in size; note: potency is the fitted concentration of half-maximal effect
Method in brief: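 P450-Glo CYP1A2 enzyme–proluciferin substrate mix with compound 10 min at room temperature, then NADPH regeneration 1 h at room temperature. Luciferin detection reagent added, luminescence read after 20 min; furafylline positive control.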

[17] = molecular target: Nuclear receptor subfamily 1 group I member 2 (Rattus norvegicus) (UniProt Q9R1A7); assay: Rat pregnane X receptor (rPXR) activation by small molecules, qHTS assay (AID 1346983); details: rPXR luciferase reporter cells, One-Glo luminescence, 24 h; max activation: stronger effect = higher value; note: nearly all actives have a fitted effect of over 20% in size; note: potency is the fitted concentration of half-maximal effect
Method in brief: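 Cell-based rPXR luciferase reporter assay, 2,000 cells per well, rested 5hr at 37 C before compound addition in DMSO, then 24 hr at 37 C. One-Glo reagent was added and luminescence read after 30 min at room temperature.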

[18] = molecular target: Nuclear receptor subfamily 1 group I member 2 (Homo sapiens) (UniProt O75469); assay: CYP3A4 induction through human pregnane X receptor (PXR) by small molecules, qHTS assay (AID 1346984); note: nearly all actives have a fitted effect of over 40% in size
Method in brief: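 DPX-2 HepG2 cells carrying a PXR response element and CYP3A4-promoter luciferase construct, treated with compounds 24 hr at 37C. Then P450-Glo CYP3A4 Luciferin-IPA substrate (3uM final) for 3 hr at 37C, One-Glo added, luminescence read.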

[19] = molecular target: Nuclear receptor subfamily 1 group I member 2 (Homo sapiens) (UniProt O75469); assay: Human pregnane X receptor (PXR) activation by small molecules, qHTS assay (AID 1346985); note: nearly all actives have a fitted effect of over 40% in size
Method in brief: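 DPX-2 cells (HepG2 co-transfected with a PXR response element and a CYP3A4-promoter luciferase construct) were seeded at 2,000 per well, rested 5 hr at 37C, then exposed to DMSO-dissolved compounds for 24 hr. Activation was read as luciferase luminescence.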

Chain of Cytochrome P450 3A4 (Homo sapiens) (P08684 whole entry, looked up): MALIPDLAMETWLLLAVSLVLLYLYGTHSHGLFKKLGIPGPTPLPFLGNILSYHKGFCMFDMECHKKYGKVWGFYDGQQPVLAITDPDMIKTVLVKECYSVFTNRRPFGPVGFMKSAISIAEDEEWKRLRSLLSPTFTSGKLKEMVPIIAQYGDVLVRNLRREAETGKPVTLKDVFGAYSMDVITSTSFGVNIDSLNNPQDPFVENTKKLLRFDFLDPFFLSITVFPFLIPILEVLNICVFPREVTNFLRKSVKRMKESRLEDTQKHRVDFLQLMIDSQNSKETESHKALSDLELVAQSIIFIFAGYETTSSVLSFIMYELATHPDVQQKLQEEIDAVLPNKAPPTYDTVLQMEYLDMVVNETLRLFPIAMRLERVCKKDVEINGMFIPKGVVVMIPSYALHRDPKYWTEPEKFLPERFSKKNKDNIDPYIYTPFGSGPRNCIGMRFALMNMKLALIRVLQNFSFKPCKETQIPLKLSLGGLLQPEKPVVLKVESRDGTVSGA
Chain of Nuclear receptor subfamily 1 group I member 2 (Homo sapiens) (O75469 whole entry, looked up): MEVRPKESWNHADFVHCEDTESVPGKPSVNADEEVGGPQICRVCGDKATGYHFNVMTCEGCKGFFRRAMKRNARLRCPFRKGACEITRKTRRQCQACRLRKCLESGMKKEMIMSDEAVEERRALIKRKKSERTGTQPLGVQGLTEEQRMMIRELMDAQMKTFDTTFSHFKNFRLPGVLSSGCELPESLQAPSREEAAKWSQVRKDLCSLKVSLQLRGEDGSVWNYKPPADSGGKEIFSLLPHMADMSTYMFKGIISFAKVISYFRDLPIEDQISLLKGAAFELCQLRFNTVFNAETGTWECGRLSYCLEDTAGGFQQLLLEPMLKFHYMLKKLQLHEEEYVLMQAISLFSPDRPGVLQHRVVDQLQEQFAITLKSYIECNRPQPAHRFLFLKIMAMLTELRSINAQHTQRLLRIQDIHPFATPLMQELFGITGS
Chain of Voltage-gated inwardly rectifying potassium channel KCNH2 (Homo sapiens) (Q12809 whole entry, looked up): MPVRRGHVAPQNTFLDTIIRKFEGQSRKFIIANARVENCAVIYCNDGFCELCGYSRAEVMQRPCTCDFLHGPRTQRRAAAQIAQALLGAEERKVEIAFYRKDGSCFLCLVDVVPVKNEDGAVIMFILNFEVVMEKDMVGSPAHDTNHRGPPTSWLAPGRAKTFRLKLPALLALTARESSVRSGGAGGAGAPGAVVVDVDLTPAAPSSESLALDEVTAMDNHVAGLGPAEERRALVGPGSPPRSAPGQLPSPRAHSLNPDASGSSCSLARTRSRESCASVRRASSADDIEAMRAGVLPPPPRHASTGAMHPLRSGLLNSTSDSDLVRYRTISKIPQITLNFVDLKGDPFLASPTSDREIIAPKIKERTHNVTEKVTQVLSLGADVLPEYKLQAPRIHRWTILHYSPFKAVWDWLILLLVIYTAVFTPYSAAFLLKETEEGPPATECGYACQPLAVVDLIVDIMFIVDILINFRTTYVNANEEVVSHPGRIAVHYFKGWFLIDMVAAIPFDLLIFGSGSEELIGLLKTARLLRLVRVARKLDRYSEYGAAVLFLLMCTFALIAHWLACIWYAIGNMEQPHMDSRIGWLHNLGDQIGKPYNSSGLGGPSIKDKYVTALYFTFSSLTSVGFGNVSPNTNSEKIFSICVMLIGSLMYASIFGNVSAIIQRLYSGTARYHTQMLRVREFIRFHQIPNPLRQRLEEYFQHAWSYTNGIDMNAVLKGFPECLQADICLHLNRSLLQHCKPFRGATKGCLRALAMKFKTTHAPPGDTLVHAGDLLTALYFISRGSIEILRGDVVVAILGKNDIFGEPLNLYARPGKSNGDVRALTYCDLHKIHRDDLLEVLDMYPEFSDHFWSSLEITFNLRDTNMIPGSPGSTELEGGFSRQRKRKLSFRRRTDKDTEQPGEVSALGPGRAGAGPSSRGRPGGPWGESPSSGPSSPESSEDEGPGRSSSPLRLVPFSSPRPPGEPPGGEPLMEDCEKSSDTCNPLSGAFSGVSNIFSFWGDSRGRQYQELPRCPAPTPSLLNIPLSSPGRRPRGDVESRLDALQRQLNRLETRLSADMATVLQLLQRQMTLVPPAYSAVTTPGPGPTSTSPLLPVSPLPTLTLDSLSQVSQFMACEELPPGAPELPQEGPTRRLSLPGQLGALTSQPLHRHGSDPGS
Chain of Cytochrome P450 2C9 (Homo sapiens) (P11712 whole entry, looked up): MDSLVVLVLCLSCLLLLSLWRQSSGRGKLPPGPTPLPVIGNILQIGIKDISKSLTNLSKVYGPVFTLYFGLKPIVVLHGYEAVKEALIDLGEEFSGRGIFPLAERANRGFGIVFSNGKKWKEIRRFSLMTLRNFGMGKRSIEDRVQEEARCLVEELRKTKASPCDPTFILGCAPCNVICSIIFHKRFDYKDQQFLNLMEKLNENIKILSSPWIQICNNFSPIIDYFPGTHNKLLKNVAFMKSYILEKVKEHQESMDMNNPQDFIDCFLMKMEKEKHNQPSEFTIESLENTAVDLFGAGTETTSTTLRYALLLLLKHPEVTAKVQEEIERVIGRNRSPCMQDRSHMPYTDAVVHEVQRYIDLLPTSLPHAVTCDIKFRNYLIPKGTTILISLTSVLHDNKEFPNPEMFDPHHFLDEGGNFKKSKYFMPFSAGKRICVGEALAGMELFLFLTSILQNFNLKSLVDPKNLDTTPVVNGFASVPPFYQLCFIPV
Chain of Cytochrome P450 2C19 (Homo sapiens) (P33261 whole entry, looked up): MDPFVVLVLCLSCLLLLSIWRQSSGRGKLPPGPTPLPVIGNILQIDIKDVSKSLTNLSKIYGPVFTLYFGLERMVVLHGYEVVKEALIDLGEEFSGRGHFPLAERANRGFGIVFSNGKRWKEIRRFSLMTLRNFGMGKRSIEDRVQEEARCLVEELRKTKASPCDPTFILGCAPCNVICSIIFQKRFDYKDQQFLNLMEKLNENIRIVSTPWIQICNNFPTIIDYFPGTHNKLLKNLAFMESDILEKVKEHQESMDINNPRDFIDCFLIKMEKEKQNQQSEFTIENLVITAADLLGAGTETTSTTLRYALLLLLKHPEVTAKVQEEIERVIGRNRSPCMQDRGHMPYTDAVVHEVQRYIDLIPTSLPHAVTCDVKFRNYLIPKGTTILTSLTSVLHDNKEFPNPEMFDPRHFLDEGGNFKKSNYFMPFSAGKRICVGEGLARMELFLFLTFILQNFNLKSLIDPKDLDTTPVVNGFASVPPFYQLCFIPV
Chain of Thyrotropin-releasing hormone receptor (Homo sapiens) (P34981 whole entry, looked up): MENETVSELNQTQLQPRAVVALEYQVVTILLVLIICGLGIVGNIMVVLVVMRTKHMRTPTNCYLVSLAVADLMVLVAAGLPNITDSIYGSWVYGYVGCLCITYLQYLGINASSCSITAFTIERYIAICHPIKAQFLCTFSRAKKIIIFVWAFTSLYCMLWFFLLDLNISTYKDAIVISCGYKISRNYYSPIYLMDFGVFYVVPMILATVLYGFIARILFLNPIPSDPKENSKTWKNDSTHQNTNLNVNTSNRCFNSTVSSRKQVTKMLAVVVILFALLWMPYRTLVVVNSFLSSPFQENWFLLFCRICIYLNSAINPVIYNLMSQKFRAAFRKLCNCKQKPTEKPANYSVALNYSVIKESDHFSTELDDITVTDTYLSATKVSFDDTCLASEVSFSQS
Chain of Nuclear receptor subfamily 1 group I member 2 (Rattus norvegicus) (Q9R1A7 whole entry, looked up): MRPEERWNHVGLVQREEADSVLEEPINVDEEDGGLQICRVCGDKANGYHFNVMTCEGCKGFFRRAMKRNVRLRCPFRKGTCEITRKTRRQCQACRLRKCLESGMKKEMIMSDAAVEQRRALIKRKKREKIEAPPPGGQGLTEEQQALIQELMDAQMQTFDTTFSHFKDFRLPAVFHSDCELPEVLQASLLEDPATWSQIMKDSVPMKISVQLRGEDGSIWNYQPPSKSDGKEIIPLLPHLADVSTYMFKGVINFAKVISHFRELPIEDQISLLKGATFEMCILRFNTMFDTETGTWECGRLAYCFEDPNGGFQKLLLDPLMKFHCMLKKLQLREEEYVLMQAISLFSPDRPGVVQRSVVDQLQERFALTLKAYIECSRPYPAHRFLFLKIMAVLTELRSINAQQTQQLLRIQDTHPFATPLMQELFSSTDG
Chain of Cytochrome P450 2D6 (Homo sapiens) (P10635 whole entry, looked up): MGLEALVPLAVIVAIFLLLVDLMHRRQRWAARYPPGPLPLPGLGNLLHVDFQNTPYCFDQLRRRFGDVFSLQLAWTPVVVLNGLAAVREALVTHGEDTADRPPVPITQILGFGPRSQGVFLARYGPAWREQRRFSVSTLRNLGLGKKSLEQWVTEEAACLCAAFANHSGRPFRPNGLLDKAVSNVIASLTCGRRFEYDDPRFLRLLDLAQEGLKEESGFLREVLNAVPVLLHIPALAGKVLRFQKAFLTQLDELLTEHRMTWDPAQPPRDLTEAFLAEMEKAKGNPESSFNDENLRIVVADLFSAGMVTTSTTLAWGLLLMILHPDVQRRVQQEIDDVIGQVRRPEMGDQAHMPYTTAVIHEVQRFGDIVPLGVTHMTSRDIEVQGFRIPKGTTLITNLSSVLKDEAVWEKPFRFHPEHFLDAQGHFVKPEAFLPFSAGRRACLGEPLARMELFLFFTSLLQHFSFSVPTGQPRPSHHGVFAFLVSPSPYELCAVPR
Chain of Cytochrome P450 1A2 (Homo sapiens) (P05177 whole entry, looked up): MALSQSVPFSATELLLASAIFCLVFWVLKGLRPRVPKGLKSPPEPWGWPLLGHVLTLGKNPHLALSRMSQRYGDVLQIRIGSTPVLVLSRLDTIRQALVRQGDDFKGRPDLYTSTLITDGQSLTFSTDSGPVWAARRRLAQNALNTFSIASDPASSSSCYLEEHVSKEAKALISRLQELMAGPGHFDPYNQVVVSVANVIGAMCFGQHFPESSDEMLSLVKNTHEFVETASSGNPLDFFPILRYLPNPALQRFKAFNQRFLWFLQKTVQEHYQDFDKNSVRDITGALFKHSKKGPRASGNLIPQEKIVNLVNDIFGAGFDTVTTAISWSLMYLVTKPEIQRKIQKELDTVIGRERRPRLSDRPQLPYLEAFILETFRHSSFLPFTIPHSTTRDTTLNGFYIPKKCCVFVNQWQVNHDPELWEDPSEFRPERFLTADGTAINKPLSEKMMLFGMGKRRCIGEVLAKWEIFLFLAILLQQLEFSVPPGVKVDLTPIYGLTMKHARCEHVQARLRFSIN

Row | SMILES | Potency [1] | outcome [2] | Potency [3] | Potency [4] | Potency [5] | Potency [6] | outcome [7] | Potency [8] | Potency [9] | Potency [10] | Potency [11] | outcome [12] | Potency [13] | outcome [14] | Potency [15] | Potency [16] | max activation [17] | outcome [18] | Potency [19] | Potency [17]
1 | O=C(O)c1ccc(C(=O)O)cc1 | inactive | inactive | inactive | inactive | inactive | inactive | inactive | inactive | inactive | inactive | inactive | inactive | inactive |  |  |  |  |  |  | 
2 | C=CCOC(=O)c1ccccc1C(=O)OCC=C | inactive | inactive |  | inactive | inactive | inactive | inactive | inactive | inactive | inactive | 1.56 µM (active) and 1.26 µM (active) | inactive | 3.12 µM (active) and 6.33 µM (active) | inactive | 3.93 µM (active) and 5.64 µM (active) | 2.48 µM (active) and 3.56 µM (active) |  |  |  | 
3 | O=C(O)c1cc(O)c(O)c(O)c1 | inactive | inactive |  | 49 µM (active) and inactive | inactive | 30.9 µM (active) | inactive | 43.7 µM (active) | inactive | inactive |  | inactive | inactive | inactive |  | inactive | -1.49% (inactive) | inactive | inactive | 
4 | CC(=O)OCC(=O)[C@@]12N=C(C)O[C@@H]1C[C@H]1[C@@H]3CCC4=CC(=O)C=C[C@]4(C)[C@H]3[C@@H](O)C[C@@]12C | inactive | inactive | inactive | inactive | inactive | inactive | inactive | inactive | 17.2 µM (active) | inactive | inactive | inactive | inactive | inactive | inactive | inactive and 17.4 µM (active) |  | inactive | inactive | 15.8 µM (active)
5 | CCCCCC(N)=O | inactive | inactive | inactive | inactive | inactive |  | inactive | inactive | inactive | inactive | inactive | inactive | inactive | inactive |  | inactive | -0.768% (inactive) | inactive | inactive | 
6 | CCCSc1ccc2nc(NC(=O)OC)[nH]c2c1 | inactive | inactive |  | inactive | 0.969 µM (active) |  | inactive | inactive |  | inactive | inactive | inactive |  | inactive |  | 5.64 µM (active) and 5.75 µM (active) |  |  |  | 
7 | CCC(O)OCCCOC (stereo not given) | inactive | inactive | inactive | 22.4 µM (active) and inactive | inactive |  | inactive | inactive | 11.1 µM (active) and inactive | inactive | 41 µM (active) and inactive | inactive | inactive | inactive | inactive | inactive |  |  |  | 
8 | CCCCC(CC)COC(=O)CCCCC(=O)OCC(CC)CCCC (stereo not given) | inactive | inactive | inactive | inactive | inactive |  | inactive | inactive | inactive | inactive | 70.6 µM (active) | inactive | inactive |  | 28.3 µM (active) | inactive and 35.6 µM (active) |  |  |  | 
9 | OC[C@H]1O[C@@](CO)(O[C@H]2O[C@H](CO)[C@@H](O)[C@H](O)[C@H]2O)[C@@H](O)[C@@H]1O | inactive | inactive |  | inactive | inactive | inactive | inactive | inactive | inactive and 27.3 µM (active) | inactive | inactive | inactive | inactive | inactive | inactive | inactive | 0.408% (inactive) | inactive | inactive | 
10 | CCCCCCCCCCCCCCO | inactive | inactive |  | inactive | inactive | inactive | inactive | inactive | inactive | inactive | inactive | inactive | inactive | inactive | inactive | 22.4 µM (active) |  |  |  | 
11 | Cc1occc(=O)c1O | inactive | inactive | inactive | inactive | inactive |  | inactive | inactive | inactive | inactive | 71 µM (active) and inactive | inactive | inactive | inactive |  | inactive |  |  |  | 
12 | COCCCOc1ccnc(CS(=O)c2nc3ccccc3[nH]2)c1C (stereo not given) | inactive | inactive | inactive | inactive | inactive | 60.9 µM (active) and inactive | inactive | inactive |  |  |  | inactive |  | inactive |  |  |  |  |  | 14.1 µM (active)
13 | CC1=CCC2CC1C2(C)C (stereo not given) | inactive | inactive | inactive | inactive | inactive | inactive | inactive | inactive | inactive | inactive and 7.1 µM (active) | inactive | inactive | inactive |  | inactive | inactive | -0.804% (inactive) | inactive | inactive | 
14 | CCCCCCCCCCCCOCCO | inactive | inactive |  | inactive | inactive |  | inactive | inactive | 61.1 µM (active) and inactive | inactive | 25.2 µM (active) and inactive | inactive | inactive | inactive | 39.9 µM (active) | 31.7 µM (active) and 34.7 µM (active) |  |  |  | 
